{
  "source": "PubChem BioAssay AID1347075",
  "about": "(National Center for Advancing Translational Sciences (NCATS), 2019)",
  "note": "The whole screen tested about 400,000 compounds, of which about 5,500 (1.4%) were called active. Not shown: some 9% with an inconclusive outcome. The call rests on the fitted dose curve; in most records, active means well fitted cell-killing curve with a large enough effect; inconclusive means small, poorly fitted or top-dose-only effect, or effect the other way; inactive means flat fitted curve, though single readings scatter. Shown is part of a subset that was picked to be rich in actives. On the % scale 0 is the no-effect control and ±100 the full control effect; potency means the concentration at half of the fitted maximal effect.",
  "data": [
    {"test": "qHTS assay for MDR1-selective chemotherapeutics: Primary screen using the parental adenocarcinoma cell KB-3-1; further: nearly all actives have a fitted effect of over 60% in size", "conditions": "KB-3-1 viability, CellTiter-Glo ATP luminescence, 72 h; series mostly up to 46.1 µM; activity change, negative = cytotoxic: at the top concentration", "summary_of_the_method": "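Screening of KB-3-1 cells (DMEM, 10% FBS, phenol-red free) ran from lowest to highest compound concentration; after 72 h at 37 °C viability was read luminescently and curves fitted.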", "values": [
      {"smiles": "NC(=O)C1CCN(c2cc(-c3ccc4c(c3)OCCCO4)ncn2)CC1", "activity change, negative = cytotoxic": "0% (inactive)"},
      {"smiles": "CN(CCC#N)c1ccc(C=O)cc1", "activity change, negative = cytotoxic": "0% (inactive)"},
      {"smiles": "COc1ccc(-c2nn(CC(=O)Nc3ccccc3F)c3c2cnc2ccc(F)cc23)cc1", "activity change, negative = cytotoxic": "-5.21% (inactive)"},
      {"smiles": "O=C(OC12CC3CC(CC(C3)C1)C2)c1ccc(NCc2cc(O)ccc2O)cc1", "Potency": "7.31 µM (active)"},
      {"smiles": "COc1ccccc1NC(=O)C(=O)c1cc(C)n(-c2ccccc2F)c1C", "activity change, negative = cytotoxic": "-19.3% (inactive)"},
      {"smiles": "Cc1c2cnn(CC(=O)NCc3ccccn3)c(=O)c2c(C)n1Cc1ccc(Cl)cc1", "activity change, negative = cytotoxic": "9.63% (inactive)"},
      {"smiles": "CC(C)Sc1oc(-c2cccs2)nc1S(=O)(=O)c1ccc(Cl)cc1", "activity change, negative = cytotoxic": "4.33% (inactive)"},
      {"smiles": "CCCN1CCc2nc(N3CCN(C)CC3)ncc2C1", "activity change, negative = cytotoxic": "0.109% (inactive)"},
      {"smiles": "COc1ccc(-c2ccc(=O)n(CC(=O)Nc3ccc(Br)cc3F)n2)cc1", "activity change, negative = cytotoxic": "3.64% (inactive)"},
      {"smiles": "CCOc1cc(/C=C(\\C#N)C(=O)Nc2ccccc2C)ccc1OCc1cc(=O)n2nc(CC)sc2n1", "activity change, negative = cytotoxic": "-5.35% (inactive)"},
      {"smiles": "COc1ccc(N(CC(=O)Nc2cc(OC)ccc2OC)S(=O)(=O)c2c(C)noc2C)cc1", "Potency": "18.4 µM (active)"},
      {"smiles": "COc1cccc(C(=O)NCc2ccc3c(c2)CCN3C(=O)c2ccncc2)c1", "activity change, negative = cytotoxic": "4.3% (inactive)"},
      {"smiles": "COc1ccccc1NC(=O)c1cc(Cl)nnc1Cl", "Potency": "23.1 µM (active)"},
      {"smiles": "O=C(Nc1ccc2c(c1)OCO2)c1cc(-c2cccc(Cl)c2)on1", "activity change, negative = cytotoxic": "17.7% (inactive)"},
      {"smiles": "COc1cccc(NC(=O)Cn2c(=O)cc(C)c3c(C)nn(-c4cccc(F)c4)c32)c1", "activity change, negative = cytotoxic": "4.05% (inactive)"},
      {"smiles": "CCC1CCCCN1Cc1c(O)ccc2c(=O)c(Oc3ccccc3Cl)c(C(F)(F)F)oc12", "note": "(centres undefined)", "activity change, negative = cytotoxic": "1.37% (inactive)"},
      {"smiles": "Cc1ccc2nc(CN3CCN(S(=O)(=O)c4ccc(C)c(C)c4)CC3)oc2c1", "activity change, negative = cytotoxic": "5.7% (inactive)"},
      {"smiles": "Cc1cccc(NC(=S)NCc2ccc3[nH]c4c(c3c2)CCCC4)c1", "Potency": "16.4 µM (active)"},
      {"smiles": "CNC(=O)C(NC(=O)c1ccccc1)=C(C)C", "activity change, negative = cytotoxic": "-13% (inactive)"},
      {"smiles": "CCN(C(=O)c1ccc(Br)cc1)c1ccccc1", "Potency": "inactive"},
      {"smiles": "COc1ccc(-c2noc(CSc3nnc(-c4ccccc4)n3-c3ccc(F)cc3)n2)c(OC)c1", "activity change, negative = cytotoxic": "-29.3% (inactive)"},
      {"smiles": "O=C1/C(=C\\c2ccc([N+](=O)[O-])cc2)CS(=O)(=O)C/C1=C/c1ccc([N+](=O)[O-])cc1", "Potency": "1.46 µM (active)"},
      {"smiles": "Oc1ccc(Br)cc1C1C=C(c2ccc3c(c2)OCO3)NC(c2ccc(Cl)cc2)N1", "note": "(centres undefined)", "activity change, negative = cytotoxic": "-20.8% (inactive)"},
      {"smiles": "Cc1oc2ccc(O)c(CN3CCCCC3)c2c1C(=O)Nc1cccc(C(F)(F)F)c1", "activity change, negative = cytotoxic": "-4.63% (inactive)"},
      {"smiles": "CCOc1ccc(Br)cc1S(=O)(=O)N1CCC(C(=O)O)CC1", "activity change, negative = cytotoxic": "-15.3% (inactive)"},
      {"smiles": "COc1cc(NC(=O)c2nn(-c3ccc(C)cc3)c(=O)c3c2c2ccccc2n3C)cc(OC)c1OC", "activity change, negative = cytotoxic": "5.86% (inactive)"},
      {"smiles": "CC(OC(=O)/C=C/c1ccccc1)C(=O)NC1CCCCC1C", "note": "(centres undefined)", "activity change, negative = cytotoxic": "1.76% (inactive)"},
      {"smiles": "C/C(=N\\N)c1c(-c2ccccc2)c2cc(Br)ccc2[nH]c1=O", "activity change, negative = cytotoxic": "-0.927% (inactive)"},
      {"smiles": "CCN(CC)C(=O)CSc1nnc(CNc2ccc(F)cc2)n1Cc1ccco1", "activity change, negative = cytotoxic": "-10.8% (inactive)"},
      {"smiles": "O=C(OCC(=O)N1CCN(C(=O)c2ccco2)CC1)c1cccc(O)c1", "activity change, negative = cytotoxic": "-20% (inactive)"},
      {"smiles": "CCc1cccc(C)c1NS(=O)(=O)c1ccc(-c2cc(C)no2)s1", "Potency": "1.16 µM (active)"},
      {"smiles": "COc1ccc(C)cc1Nc1nc2ccccc2c2nnc(C)n12", "activity change, negative = cytotoxic": "-1.35% (inactive)"},
      {"smiles": "O=C(CNS(=O)(=O)c1cccs1)N1CCN(c2ccccc2Cl)CC1", "activity change, negative = cytotoxic": "5.47% (inactive)"},
      {"smiles": "CCN1/C(=C\\c2ccc3ccccc3[n+]2CC)Sc2cc(C)ccc21", "Potency": "4.61 µM (active)"},
      {"smiles": "CN(Cc1cncn1C)c1ncnc2ccc(-c3ccc4c(c3)OCO4)cc12", "activity change, negative = cytotoxic": "20% (inactive)"},
      {"smiles": "O=C(Nc1ccccc1N1CCN(C(=O)c2ccccc2)CC1)c1ccco1", "activity change, negative = cytotoxic": "5.81% (inactive)"},
      {"smiles": "CCOC(=O)c1c(C)oc2nc(C)nc(Nc3ccc(CC)cc3)c12", "activity change, negative = cytotoxic": "1.97% (inactive)"},
      {"smiles": "COc1cccc(-n2c(SCC(=O)NC3CCCCC3)nc3n[nH]c(C)c3c2=N)c1", "Potency": "13 µM (active)"},
      {"smiles": "CCN(CC)CCNCC(=O)Nc1ccc(Oc2ccccc2)cc1", "activity change, negative = cytotoxic": "-6.12% (inactive)"},
      {"smiles": "NNC(=O)C1CCCn2c1nc1sc3c(c1c2=O)CCCC3", "note": "(centres undefined)", "activity change, negative = cytotoxic": "0.859% (inactive)"},
      {"smiles": "Cc1cccc(-n2c(=O)c3c(c4cc(C)ccc4n3C)n(CC(=O)Nc3ccccc3Cl)c2=O)c1", "activity change, negative = cytotoxic": "-6.17% (inactive)"},
      {"smiles": "O=C(CCc1ccccc1)NCc1ccc2c(c1)CCN2C(=O)c1ccccc1", "activity change, negative = cytotoxic": "-4.5% (inactive)"},
      {"smiles": "Cc1nc2nc(NCc3cccc(Br)c3)[nH]n2c(=O)c1Cc1ccccc1", "activity change, negative = cytotoxic": "-16.3% (inactive)"},
      {"smiles": "N#Cc1nc(/C=C/c2ccc(F)cc2)oc1NCc1ccc(F)cc1", "activity change, negative = cytotoxic": "2.53% (inactive)"},
      {"smiles": "Cc1ccccc1OCCSc1nc2ccc(NC(=O)c3ccco3)cc2s1", "activity change, negative = cytotoxic": "-13.2% (inactive)"},
      {"smiles": "CCOc1ccc2nc(N3CCCC(C(=O)Nc4cc(C)ccc4C)C3)sc2c1", "note": "(centres undefined)", "activity change, negative = cytotoxic": "-4.09% (inactive)"},
      {"smiles": "CCC(=O)N1CCc2cc(S(=O)(=O)NC(Cc3ccccc3)C(=O)NCc3ccccc3)ccc21", "note": "(centres undefined)", "activity change, negative = cytotoxic": "3.83% (inactive)"},
      {"smiles": "CCOC(=O)c1cc2c(=O)n3ccccc3nc2n(Cc2ccco2)c1=NC(=O)c1ccc(F)cc1", "activity change, negative = cytotoxic": "13.8% (inactive)"},
      {"smiles": "Cc1ccc2oc(=O)c3cnn(CC(=O)N4CCN(c5cccc(Cl)c5)CC4)c3c2c1", "activity change, negative = cytotoxic": "-1.01% (inactive)"}
    ]}
  ]
}
